Assay results: PubChem BioAssay AID1159580 (chemical genetic matrix, 2015)
Where “and” joins values, the source holds several entries; their conditions need not be identical. Identical values can stand only once. About 2,000 (36%) of roughly 5,500 compounds were called active. Not shown: some 18% with an inconclusive outcome. Rule as the data show it: active = normalized growth mostly below about 0.91 (no sharp cut-off); inconclusive = no clear call, values can overlap the other calls; inactive = mostly above about 0.92. The list shows a part of the results.

Experiment: chemical genetic growth profiling, strain panel (AID 1159580);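 also: tested at 20 µM; growth read once vehicle control cultures reached saturation at 30 °C; 1 = growth at the plate median or of vehicle wells; lower values mean less growth of the strain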
Conditions: growth OD

Measured: normalized growth

CC(=O)OC/C=C(C)/C=C/C=C(C)/C=C/C1=C(C)CCCC1(C)C
inactive: S. cerevisiae deletion strains, locus YAL013W, strain DEP1, stronger effect = lower value 1.02 | S. cerevisiae deletion strains, locus YBR021W, strain FUR4, stronger effect = lower value 1.03 | S. cerevisiae deletion strains, locus YBR229C, strain ROT2, stronger effect = lower value 1.02 | S. cerevisiae deletion strains, locus YCL029C, strain bik1, stronger effect = lower value 1 | S. cerevisiae deletion strains, locus YDL035C, strain GPR1, stronger effect = lower value 1.01 | S. cerevisiae deletion strains, locus YDL074C, strain BRE1, stronger effect = lower value 1.03 | S. cerevisiae deletion strains, locus YDL101C, strain DUN1, stronger effect = lower value 1.03 | S. cerevisiae deletion strains, locus YDL134C, strain PPH21, stronger effect = lower value 1 | S. cerevisiae deletion strains, locus YDL185W, strain tfp1, stronger effect = lower value 0.992 | S. cerevisiae deletion strains, locus YDL192W, strain arf1, stronger effect = lower value 0.994 | S. cerevisiae deletion strains, locus YDR101C, strain arx1, stronger effect = lower value 0.988 | S. cerevisiae deletion strains, locus YDR150W, strain NUM1, stronger effect = lower value 1.01 | S. cerevisiae deletion strains, locus YDR162C, strain NBP2, stronger effect = lower value 1.01 | S. cerevisiae deletion strains, locus YDR318W, strain mcm21, stronger effect = lower value 1 | S. cerevisiae deletion strains, locus YDR388W, stronger effect = lower value 0.994 | S. cerevisiae deletion strains, locus YDR502C, strain sam2, stronger effect = lower value 0.996 | S. cerevisiae deletion strains, locus YEL061C, strain CIN8, stronger effect = lower value 1.02 | S. cerevisiae deletion strains, locus YER110C, stronger effect = lower value 0.992 | S. cerevisiae deletion strains, locus YER155C, strain BEM2, stronger effect = lower value 1.02 | S. cerevisiae deletion strains, locus YER167W, strain BCK2, stronger effect = lower value 1.02 | S. cerevisiae deletion strains, locus YGL078C, strain dbp3, stronger effect = lower value 0.982 | S. cerevisiae deletion strains, locus YGL086W, strain mad1, stronger effect = lower value 1 | S. cerevisiae deletion strains, locus YGL248W, strain PDE1, stronger effect = lower value 1.03 | S. cerevisiae deletion strains, locus YGR078C, strain PAC10, stronger effect = lower value 1.04 | S. cerevisiae deletion strains, locus YGR135W, strain pre9, stronger effect = lower value 0.984 | S. cerevisiae deletion strains, locus YGR252W, strain gcn5, stronger effect = lower value 0.982 | S. cerevisiae deletion strains, locus YHR030C, strain SLT2, stronger effect = lower value 1.02 and 1.06 | S. cerevisiae deletion strains, locus YHR079C, strain IRE1 (second series), stronger effect = lower value 1 | S. cerevisiae deletion strains, locus YHR079C, strain IRE1, stronger effect = lower value 1.06 | S. cerevisiae deletion strains, locus YHR094C, strain hxt1, stronger effect = lower value 0.991 | S. cerevisiae deletion strains, locus YHR129C, strain ARP1, stronger effect = lower value 1.02 | S. cerevisiae deletion strains, locus YHR200W, strain rpn10, stronger effect = lower value 0.999 | S. cerevisiae deletion strains, locus YIL066C, strain RNR3, stronger effect = lower value 1.02 | S. cerevisiae deletion strains, locus YIL073C, strain SPO22, stronger effect = lower value 1.02 | S. cerevisiae deletion strains, locus YIL125W, strain kgd1, stronger effect = lower value 0.992 | S. cerevisiae deletion strains, locus YIR030C, strain dcg1, stronger effect = lower value 0.994 | S. cerevisiae deletion strains, locus YJL095W, strain BCK1, stronger effect = lower value 1.05 and 1.04 | S. cerevisiae deletion strains, locus YJL134W, strain LCB3, stronger effect = lower value 1.02 | S. cerevisiae deletion strains, locus YJL168C, strain set2, stronger effect = lower value 0.999 | S. cerevisiae deletion strains, locus YJL187C, strain SWE1 (second series), stronger effect = lower value 1.02 | S. cerevisiae deletion strains, locus YJR043C, strain POL32, stronger effect = lower value 1.02 | S. cerevisiae deletion strains, locus YJR066W, strain TOR1, stronger effect = lower value 0.959 | S. cerevisiae deletion strains, locus YJR075W, strain HOC1, stronger effect = lower value 1.03 | S. cerevisiae deletion strains, locus YKL009W, strain mrt4, stronger effect = lower value 1.01 | S. cerevisiae deletion strains, locus YKL068W, stronger effect = lower value 1 | S. cerevisiae deletion strains, locus YKL085W, strain MDH1 (second series), stronger effect = lower value 0.993 | S. cerevisiae deletion strains, locus YKL085W, strain MDH1, stronger effect = lower value 0.993 | S. cerevisiae deletion strains, locus YKL190W, strain CNB1, stronger effect = lower value 1.01 | S. cerevisiae deletion strains, locus YKR001C, strain vps1, stronger effect = lower value 0.999 | S. cerevisiae deletion strains, locus YLR039C, strain RIC1, stronger effect = lower value 1.05 | S. cerevisiae deletion strains, locus YLR058C, strain SHM2, stronger effect = lower value 1.01 | S. cerevisiae deletion strains, locus YLR102C, strain apc9, stronger effect = lower value 1 | S. cerevisiae deletion strains, locus YLR113W, strain HOG1, stronger effect = lower value 0.981 | S. cerevisiae deletion strains, locus YLR262C, strain YPT6, stronger effect = lower value 1.03 | S. cerevisiae deletion strains, locus YLR268W, strain sec22, stronger effect = lower value 1.01 | S. cerevisiae deletion strains, locus YLR330W, strain CHS5, stronger effect = lower value 1.02 | S. cerevisiae deletion strains, locus YLR342W, strain FKS1 (second series), stronger effect = lower value 0.986 | S. cerevisiae deletion strains, locus YLR371W, strain rom2, stronger effect = lower value 1 | S. cerevisiae deletion strains, locus YLR418C, strain cdc73, stronger effect = lower value 0.986 | S. cerevisiae deletion strains, locus YML016C, strain PPZ1, stronger effect = lower value 1.01 | S. cerevisiae deletion strains, locus YML032C, strain rad52, stronger effect = lower value 0.998 | S. cerevisiae deletion strains, locus YML124C, strain tub3, stronger effect = lower value 0.999 | S. cerevisiae deletion strains, locus YMR078C, strain ctf18, stronger effect = lower value 1.01 | S. cerevisiae deletion strains, locus YMR223W, strain ubp8, stronger effect = lower value 1.01 | S. cerevisiae deletion strains, locus YMR307W, strain GAS1, stronger effect = lower value 0.898 | S. cerevisiae deletion strains, locus YNL067W, strain RPL9B, stronger effect = lower value 1.03 | S. cerevisiae deletion strains, locus YNL183C, strain NPR1, stronger effect = lower value 0.953 | S. cerevisiae deletion strains, locus YNL233W, strain BNI4, stronger effect = lower value 1.05 | S. cerevisiae deletion strains, locus YNL250W, strain rad50, stronger effect = lower value 0.989 | S. cerevisiae deletion strains, locus YNL271C, strain bni1, stronger effect = lower value 0.988 | S. cerevisiae deletion strains, locus YNL298W, strain CLA4, stronger effect = lower value 0.981 | S. cerevisiae deletion strains, locus YNL307C, strain MCK1, stronger effect = lower value 1 | S. cerevisiae deletion strains, locus YNL322C, strain KRE1, stronger effect = lower value 1.02 | S. cerevisiae deletion strains, locus YNR052C, strain pop2, stronger effect = lower value 0.996 | S. cerevisiae deletion strains, locus YOL006C, strain TOP1, stronger effect = lower value 1.06 | S. cerevisiae deletion strains, locus YOL012C, strain htz1 1.19 | S. cerevisiae deletion strains, locus YOL147C, strain pex11, stronger effect = lower value 0.997 | S. cerevisiae deletion strains, locus YOR061W, strain CKA2, stronger effect = lower value 1.01 | S. cerevisiae deletion strains, locus YOR069W, strain VPS5, stronger effect = lower value 1.02 | S. cerevisiae deletion strains, locus YOR136W, strain idh2, stronger effect = lower value 1 | S. cerevisiae deletion strains, locus YOR144C, strain elg1, stronger effect = lower value 0.998 | S. cerevisiae deletion strains, locus YOR184W, strain ser1, stronger effect = lower value 0.998 | S. cerevisiae deletion strains, locus YOR231W, strain MKK1, stronger effect = lower value 1.04 | S. cerevisiae deletion strains, locus YOR316C, strain cot1, stronger effect = lower value 0.999 | S. cerevisiae deletion strains, locus YPL241C, strain CIN2, stronger effect = lower value 1.01 | S. cerevisiae deletion strains, locus YPL256C, strain CLN2, stronger effect = lower value 1.08 | S. cerevisiae deletion strains, locus YPR119W, strain clb2, stronger effect = lower value 1 | S. cerevisiae deletion strains, locus YPR141C, strain kar3, stronger effect = lower value 0.992 | S. cerevisiae deletion strains, locus YPR163C, strain tif3, stronger effect = lower value 0.994 | S. cerevisiae deletion strains, locus YPR167C, strain met16, stronger effect = lower value 1 | S. cerevisiae deletion strains, strain wtn01, stronger effect = lower value 0.995 | S. cerevisiae strains, strain wild type, stronger effect = lower value 1.02
